PubChem BioAssay AID1159580 (chemical genetic matrix, 2015)
Where “and” joins values, the source holds several entries; their conditions need not be identical. Equal values may be shown once. In all, about 5,500 compounds went through this assay and about 2,000 (36%) were called active. About 18% were inconclusive and are not listed. Rule as the data show it: active = normalized growth mostly below about 0.91 (no sharp cut-off); inconclusive = no clear call, values can overlap the other calls; inactive = mostly above about 0.92. Some of the results follow.

Experiment: chemical genetic growth profiling, strain panel (AID 1159580);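 also: tested at 20 µM; growth read once vehicle control cultures reached saturation at 30 °C; 1 = growth at the plate median or of vehicle wells; lower values mean less growth of the strain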
Settings: S. cerevisiae deletion strains, growth OD

Measured: normalized growth

CC(=O)OCC(=O)[C@@]12OC(C)(C)O[C@@H]1CC1C3C[C@H](F)C4=CC(=O)C=C[C@]4(C)[C@@]3(F)[C@@H](O)C[C@@]12C (some centres not stated)
inactive: locus YAL013W, strain DEP1, hits give low values 1 | locus YAL021C, strain ccr4, hits give low values 1.01 | locus YAL026C, strain drs2, hits give low values 1.02 | locus YAL030W, strain snc1, hits give low values 1.02 | locus YBL061C, strain skt5, hits give low values 1.03 | locus YBR009C, strain hhf1, hits give low values 1.01 | locus YBR021W, strain FUR4, hits give low values 0.996 | locus YBR023C, strain chs3, hits give low values 1.03 | locus YBR171W, strain sec66, hits give low values 1.03 | locus YBR229C, strain ROT2, hits give low values 1.01 | locus YBR231C, strain swc5, hits give low values 0.989 | locus YBR279W, strain paf1, hits give low values 1.03 | locus YCL011C, strain gbp2, hits give low values 1.04 | locus YCL016C, strain dcc1, hits give low values 1.03 | locus YCL029C, strain bik1, hits give low values 1.01 | locus YCL061C, strain MRC1, hits give low values 1.01 | locus YCL069W, strain vba3, hits give low values 1.02 | locus YCR088W, strain abp1, hits give low values 1.02 | locus YDL005C, strain med2, hits give low values 1.03 | locus YDL035C, strain GPR1, hits give low values 0.99 | locus YDL040C, strain nat1, hits give low values 1.02 | locus YDL074C, strain BRE1, hits give low values 1.01 | locus YDL101C, strain DUN1, hits give low values 1.01 | locus YDL134C, strain PPH21, hits give low values 0.99 | locus YDL185W, strain tfp1, hits give low values 1.02 | locus YDL192W, strain arf1, hits give low values 1.02 | locus YDR001C, strain nth1, hits give low values 1.02 | locus YDR069C, strain doa4, hits give low values 0.998 | locus YDR101C, strain arx1, hits give low values 0.965 | locus YDR137W, strain rgp1, hits give low values 1.03 | locus YDR150W, strain NUM1, hits give low values 1.01 | locus YDR159W, strain sac3, hits give low values 0.989 | locus YDR162C, strain NBP2, hits give low values 0.989 | locus YDR195W, strain ref2 0.999 | locus YDR297W, strain sur2, hits give low values 1.02 | locus YDR318W, strain mcm21, hits give low values 1.02 | locus YDR334W, strain swr1, hits give low values 1.02 | locus YDR335W, strain msn5, hits give low values 1.03 | locus YDR388W, hits give low values 1.01 | locus YDR392W, strain spt3, hits give low values 0.981 | locus YDR502C, strain sam2, hits give low values 1 | locus YEL003W, strain gim4, hits give low values 1.02 | locus YEL037C, strain rad23, hits give low values 1.02 | locus YEL061C, strain CIN8 (second series), hits give low values 1.02 | locus YEL061C, strain CIN8, hits give low values 1.01 | locus YER015W, strain faa2, hits give low values 1.02 | locus YER016W, strain bim1, hits give low values 1.01 | locus YER110C, hits give low values 1.02 | locus YER111C, strain swi4, hits give low values 1.04 | locus YER155C, strain BEM2 (second series), hits give low values 0.995 | locus YER155C, strain BEM2, hits give low values 1.01 | locus YER167W, strain BCK2, hits give low values 0.996 | locus YFR010W, strain ubp6, hits give low values 1.01 | locus YGL078C, strain dbp3, hits give low values 1.02 | locus YGL086W, strain mad1, hits give low values 0.992 | locus YGL167C, strain pmr1, hits give low values 1.02 | locus YGL173C, strain kem1, hits give low values 1.02 | locus YGL227W, strain vid30, hits give low values 1.03 | locus YGL240W, strain doc1, hits give low values 1.01 | locus YGL248W, strain PDE1, hits give low values 1.01 | locus YGL253W, strain hxk2, hits give low values 1.01 | locus YGR135W, strain pre9, hits give low values 1.07 | locus YGR252W, strain gcn5, hits give low values 1.1 | locus YHR013C, strain ard1, hits give low values 1.04 | locus YHR027C, strain rpn1, hits give low values 1.02 | locus YHR030C, strain SLT2, hits give low values 0.995 and 0.988 | locus YHR079C, strain IRE1 (second series), hits give low values 1.01 | locus YHR079C, strain IRE1, hits give low values 1 | locus YHR094C, strain hxt1, hits give low values 1.02 | locus YHR129C, strain ARP1, hits give low values 1.01 | locus YHR142W, strain chs7, hits give low values 1.04 | locus YHR200W, strain rpn10, hits give low values 1.01 | locus YIL066C, strain RNR3, hits give low values 1 | locus YIL073C, strain SPO22, hits give low values 1.02 | locus YIL125W, strain kgd1, hits give low values 1 | locus YIR030C, strain dcg1, hits give low values 1.03 | locus YJL092W, strain hpr5, hits give low values 1.03 | locus YJL095W, strain BCK1 (second series), hits give low values 1.02 | locus YJL095W, strain BCK1, hits give low values 1.03 and 0.999 | locus YJL115W, strain asf1, hits give low values 1.01 | locus YJL129C, strain trk1, hits give low values 1.03 | locus YJL134W, strain LCB3, hits give low values 1.01 | locus YJL154C, strain vps35, hits give low values 1.02 | locus YJL164C, strain tpk1, hits give low values 1.02 | locus YJL166W, strain qcr8, hits give low values 1.04 | locus YJL168C, strain set2, hits give low values 1.02 | locus YJL187C, strain SWE1 (second series), hits give low values 1.01 | locus YJL187C, strain SWE1, hits give low values 1.02 | locus YJR043C, strain POL32, hits give low values 0.999 | locus YJR066W, strain TOR1, hits give low values 0.937 | locus YJR075W, strain HOC1, hits give low values 1 | locus YKL009W, strain mrt4, hits give low values 1.01 | locus YKL068W, hits give low values 1.01 | locus YKL085W, strain MDH1 (second series), hits give low values 1.01 | locus YKL085W, strain MDH1, hits give low values 1.01 | locus YKL160W, strain elf1, hits give low values 1.05 | locus YKR001C, strain vps1, hits give low values 1 | locus YKR026C, strain gcn3, hits give low values 1.02 | locus YKR091W, strain srl3, hits give low values 1.02 | locus YLL001W, strain dnm1, hits give low values 1.03 | locus YLL026W, hits give low values 1.02 | locus YLL041C, strain sdh2, hits give low values 1.01 | locus YLR027C, strain aat2, hits give low values 1.01 | locus YLR039C, strain RIC1, hits give low values 1.06 | locus YLR058C, strain SHM2, hits give low values 1.01 | locus YLR102C, strain apc9, hits give low values 1.01 | locus YLR113W, strain HOG1, hits give low values 1.02 | locus YLR221C, strain rsa3, hits give low values 1.03 | locus YLR258W, strain gsy2, hits give low values 1.04 | locus YLR262C, strain YPT6 (second series), hits give low values 1.04 | locus YLR262C, strain YPT6, hits give low values 0.987 | locus YLR268W, strain sec22, hits give low values 1.01 | locus YLR320W, strain mms22, hits give low values 1.06 | locus YLR330W, strain CHS5, hits give low values 1.01 | locus YLR342W, strain FKS1 (second series), hits give low values 1.03 | locus YLR342W, strain FKS1, hits give low values 1.03 | locus YLR357W, strain rsc2, hits give low values 1.01 | locus YLR370C, strain arc18, hits give low values 1.03 | locus YLR371W, strain rom2, hits give low values 1.01 | locus YLR384C, strain iki3, hits give low values 1.03 | locus YLR418C, strain cdc73, hits give low values 1.03 | locus YML016C, strain PPZ1, hits give low values 1 | locus YML032C, strain rad52, hits give low values 0.996 | locus YML120C, strain ndi1, hits give low values 1.04 | locus YML124C, strain tub3, hits give low values 1.03 | locus YMR058W, strain fet3, hits give low values 1.01 | locus YMR078C, strain ctf18, hits give low values 1.01 | locus YMR125W, strain sto1, hits give low values 1.03 | locus YMR129W, hits give low values 1.02 | locus YMR205C, strain PFK2, hits give low values 1.05 | locus YMR223W, strain ubp8, hits give low values 1.05 | locus YMR231W, strain pep5, hits give low values 1.02 | locus YMR307W, strain GAS1, hits give low values 1.04 | locus YNL067W, strain RPL9B, hits give low values 0.995 | locus YNL071W, strain lat1, hits give low values 1.03 | locus YNL153C, strain GIM3, hits give low values 1.01 | locus YNL183C, strain NPR1, hits give low values 0.945 | locus YNL209W, strain ssb2, hits give low values 1.03 | locus YNL233W, strain BNI4, hits give low values 1.01 | locus YNL248C, strain rpa49, hits give low values 1.02 | locus YNL250W, strain rad50, hits give low values 1.03 | locus YNL271C, strain bni1, hits give low values 1.04 | locus YNL298W, strain CLA4, hits give low values 1.04 | locus YNL307C, strain MCK1, hits give low values 1.02 | locus YNL322C, strain KRE1 (second series), hits give low values 1.04 | locus YNR049C, strain mso1, hits give low values 1.02 | locus YNR052C, strain pop2, hits give low values 1.01 | locus YOL006C, strain TOP1, hits give low values 1.03 | locus YOL012C, strain htz1 2.14 | locus YOL147C, strain pex11, hits give low values 1.02 | locus YOR001W, strain rrp6, hits give low values 1 | locus YOR061W, strain CKA2, hits give low values 1.01 | locus YOR069W, strain VPS5, hits give low values 1.01 | locus YOR070C, strain gyp1, hits give low values 1.03 | locus YOR080W, strain dia2, hits give low values 1.02 | locus YOR083W, strain WHI5, hits give low values 1.04 | locus YOR106W, strain vam3, hits give low values 1.05 | locus YOR136W, strain idh2, hits give low values 1.01 | locus YOR144C, strain elg1, hits give low values 1 | locus YOR184W, strain ser1, hits give low values 1.01 | locus YOR231W, strain MKK1, hits give low values 0.999 | locus YOR265W, strain rbl2, hits give low values 1.02 | locus YOR270C, strain vph1, hits give low values 1.03 | locus YOR290C, strain snf2, hits give low values 0.982 | locus YOR316C, strain cot1, hits give low values 1.01 | locus YPL051W, strain arl3, hits give low values 1.02 | locus YPL055C, strain LGE1, hits give low values 1.01 | locus YPL078C, strain atp4, hits give low values 1.04 | locus YPL106C, strain sse1, hits give low values 1 | locus YPL240C, strain hsp82, hits give low values 1.01 | locus YPL241C, strain CIN2, hits give low values 0.999 | locus YPL256C, strain CLN2, hits give low values 0.974 | locus YPR119W, strain clb2, hits give low values 1.01 | locus YPR141C, strain kar3, hits give low values 1.02 | locus YPR163C, strain tif3, hits give low values 1.02 | locus YPR167C, strain met16, hits give low values 1.02 | strain wtn01, hits give low values 1.02
